# Laboratory results published in the supplement of paper PMC6992640.
# ± gives the standard deviation of the averaged measurements.
# How the values were obtained:
# Experiment in all cases: cell viability (% of vehicle); higher = less cytotoxic
# Settings in all cases: 10 µM; 72 h
# HCI01 = system: HCI01 (cells of a triple-negative basal-like breast cancer xenograft)
# HCI03 = system: HCI03 (cells of an ER-positive luminal breast cancer xenograft)
# HCI09 = system: HCI09 (cells of a triple-negative luminal androgen receptor type breast cancer xenograft)
# HCI11 = system: HCI11 (cells of an ER-positive luminal breast cancer xenograft)
# HCI13 = system: HCI13 (cells of an ER-positive luminal breast cancer xenograft)
# HCI16 = system: HCI16 (cells of a triple-negative basal-like breast cancer xenograft)
# UCD52 = system: UCD52 (cells of a triple-negative basal-like breast cancer xenograft)
# WHIM2 = system: WHIM2 (cells of a triple-negative basal-like breast cancer xenograft)
# WHIM30 = system: WHIM30 (cells of a triple-negative basal-like breast cancer xenograft)
# 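Further: PDX cells carrying CMV promoter-driven luciferase, viability read as total photon flux per second by IVIS imaging following D-luciferin, vehicle control 0.1% DMSO.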
SMILES,cell viability (HCI01),cell viability (HCI03),cell viability (HCI09),cell viability (HCI11),cell viability (HCI13),cell viability (HCI16),cell viability (UCD52),cell viability (WHIM2),cell viability (WHIM30)
Cc1c(O)c(=O)ccn1C [Deferiprone],81 ± 3.5,102,83.6 ± 14,77.1,93 ± 5.8,102,85.8 ± 1.6,144 ± 12,89.2 ± 3.3
CC(C)(Oc1ccc(C2CC2(Cl)Cl)cc1)C(=O)O (stereo not given) [Ciprofibrate],96 ± 14,126,94.3 ± 11,79.4,110 ± 12,114,96.2 ± 2.9,120 ± 3.9,127 ± 15
O=C1C(CCC(O)c2ccc(F)cc2)C(c2ccc(O)cc2)N1c1ccc(F)cc1 (stereo not given) [Ezetimibe],109 ± 6.1,102,86.6 ± 20,92.5,121 ± 3.4,97.3,81.4 ± 3.2,96 ± 5.4,100 ± 5.3
O=C1Nc2ccc(Cl)cc2C(C#CC2CC2)(C(F)(F)F)O1 (stereo not given) [Efavirenz],114 ± 16,85.9,68.9 ± 7.4,99.8,82.9 ± 7.3,108,69.5 ± 1.9,69.6 ± 46,82.3 ± 17
Cc1cccc(Nc2ccccc2C(=O)O)c1C [Mefenamic Acid],103 ± 23,102,118 ± 43,98.1,113 ± 6.7,90.9,94.4 ± 5.6,109 ± 6,112 ± 1.5
OC(Cn1cncn1)(Cn1cncn1)c1ccc(F)cc1F [Fluconazole],71.5 ± 43,153,99.3 ± 22,94.2,112 ± 4.8,119,76.5 ± 8.7,99.2 ± 27,180 ± 2.3
O=C(O)CCCN1CCC(OC(c2ccc(Cl)cc2)c2ccccn2)CC1.O=S(=O)(O)c1ccccc1 (stereo not given) [Bepotastine Besilate],155 ± 45,131,112 ± 1.6,96.6,121 ± 6.6,128,87.6 ± 21,87.7 ± 5.1,138 ± 10
CCN(CC)CCOCCOC(=O)C(CC)(CC)c1ccccc1.O=C(O)CC(O)(CC(=O)O)C(=O)O [Oxeladin Citrate],111.1 ± 1.1,92.7,143 ± 73,99.4,98.7 ± 22,122,84.9 ± 4.5,82.4 ± 24,119 ± 21
CC(=O)Nc1cccc(-n2c(=O)n(C3CC3)c(=O)c3c(Nc4ccc(I)cc4F)n(C)c(=O)c(C)c32)c1,103 ± 34,94,82.1 ± 34,98.3,110 ± 16,120,48 ± 14,74.2 ± 8.9,133 ± 24
CCCNC(=O)NS(=O)(=O)c1ccc(Cl)cc1 [Chlorpropamide],121 ± 28,113,73.9 ± 18,82.9,81.8 ± 25,105,92.5 ± 5.9,99.5 ± 14,104 ± 4.6
